Screening results: PubChem, National Center for Advancing Translational Sciences (NCATS)
Marburg entry inh: qHTS for inhibitors of binding or entry into cells for Marburg Virus | 1.8% of 300,000 active | Marburg virus pseudotyped entry inhibition, cell reporter | Potency, µM (top dose mostly 37.8 µM), for inactives: at the top dose activity change, negative = inhibition, hits mostly inhibitors; calls by dose curve; tested in HEK293 cells; note: potency is the fitted concentration of half-maximal effect
FMDV antiviral: High Throughput Screening for Foot and Mouth Disease Virus Antivirals | 1.2% of 410,000 active | AID 1159524, 2015 | FMDV antiviral cell-based qHTS | Potency, µM (series often up to 57.9 µM), for the others: at the highest dose activity change, negative = inhibition, actives largely listed as inhibitors; calls by dose curve; tested in HEK293T cells; note: read-out not given here; potency is the fitted concentration of half-maximal effect; nearly all actives have a fitted effect of over 45% in size
HCMV inh: qHTS Assay for inhibitors of the human cytomegalovirus (HCMV); 4.5% of 410,000 active; activity change, negative = inhibition, % at 57.5 µM; AID 1259415, 2018; HFF cells, HCMV-luciferase reporter, 72 h; active compounds read low; in the data active = activity change below about -60%; inconclusive = no clear call, values can overlap the other calls; inactive = above about -39%
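After 16 h attachment at 37C, HFF cells received test compound and HCMV-luciferase (1 PFU/cell); reporter luminescence read 72 h later, data normalized against buffer-only and known inhibitor Salinomycin.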
Lassa entry inh: qHTS for Inhibitors of binding or entry into cells for Lassa Virus | 1.2% of 300,000 active | Potency, µM (doses to about 37.9 µM), inactives show at the top dose activity change, negative = inhibition, usual class: inhibitors | Lassa virus pseudotype entry inhibition, cell reporter; calls by dose curve; tested in HEK293 cells; note: potency is the fitted concentration of half-maximal effect; nearly all actives have a fitted effect of over 50% in size
An asterisk follows results filed as active; [ ] = remark or other dose. In the library only some 6.2% were active in any assay of this set; here they are far more common. % is set by controls: 0 for no effect and ±100 for the full control effect.

`Clc1ccc(-n2nnnc2-c2cnc3ccccc3c2-c2ccccc2)cc1` gave Marburg entry inh -34%, FMDV antiviral -23%, HCMV inh -72* and Lassa entry inh -5%.
For COc1ccc(/C=N/Nc2nnc(-c3ncc[nH]3)c3ccccc23)cc1 the results were Marburg entry inh 29%, FMDV antiviral inconclusive and Lassa entry inh 18%.
`O=C(NCC1CCCO1)c1onc(CSc2ccc(Cl)cc2)c1C(=O)O` (stereo not drawn) gave FMDV antiviral 0% and HCMV inh inconclusive.
`O=S(=O)(Nc1cccc(-c2cn3cccnc3n2)c1)c1ccccc1` gave Marburg entry inh 7%, FMDV antiviral -12%, HCMV inh -8 and Lassa entry inh -17%.
Screening Cc1nc(Nc2ccc(Cl)cc2Cl)sc1C(=O)Nc1ccccc1 returned Marburg entry inh inconclusive, FMDV antiviral -6%, HCMV inh -14 and Lassa entry inh -15%.
`O=C(/C=C/c1ccc(Cl)cc1Cl)c1nc2ccccc2[nH]1` gave Marburg entry inh -38%, FMDV antiviral -9%, HCMV inh -9 and Lassa entry inh -18%.
For CCn1c(/N=C/c2ccccc2NS(=O)(=O)c2ccc(C)cc2)nc2ccccc21 the results were Marburg entry inh inconclusive, FMDV antiviral 3% and Lassa entry inh 11µM*.
`O=C1NC(=O)N(c2ccc3c(c2)OCO3)C(=O)/C1=C\c1ccc(N2CCCCC2)o1` gave Marburg entry inh -14%, FMDV antiviral -14%, HCMV inh -66* and Lassa entry inh -10%.
`CCN(C(=O)Cn1nc(Cc2ccncc2)c2ccccc2c1=O)c1ccc(OC)cc1` gave Marburg entry inh inconclusive, FMDV antiviral -9%, HCMV inh -21 and Lassa entry inh 12%[46.1 µM].
O=C(NNc1nc2ccc(F)cc2s1)c1cccc(F)c1 was read as Marburg entry inh 11µM*, FMDV antiviral 6%, HCMV inh -81* and Lassa entry inh inconclusive.
`COc1ccc(NC(=O)c2cnc(N3CCCC3)nc2)cc1OC` gave FMDV antiviral 7%, HCMV inh -6 and Lassa entry inh 6%[46.1 µM].
For CCCCc1c(-c2ccccc2OC)ncn1CCc1cccc(OC)c1 the results were FMDV antiviral 22µM* and HCMV inh -25.
Screening CC1CCCN(CCOc2ccc3ccccc3c2Br)C1 (stereo not drawn) returned Marburg entry inh inconclusive, FMDV antiviral 7%, HCMV inh -83* and Lassa entry inh inconclusive.
Screening Cc1ccccc1NC(=S)N(C)CCc1ccccn1 returned Marburg entry inh 24%, FMDV antiviral -5%, HCMV inh 26 and Lassa entry inh 5%.
`CCn1c(=O)c2sccc2n2c(CCCC(=O)N3CCN(c4ccc(OC)cc4)CC3)nnc12` gave FMDV antiviral -2%, HCMV inh -30 and Lassa entry inh -11%[46.1 µM].
Cc1ccc(S(=O)(=O)/N=C(/Nc2ccc([N+](=O)[O-])cc2[N+](=O)[O-])c2ccccc2)cc1 was read as Marburg entry inh inconclusive, FMDV antiviral inconclusive, HCMV inh 12 and Lassa entry inh -6%.
CS(=O)(=O)c1ccc(C(=O)NCCN2C(=O)S/C(=C\c3cccnc3)C2=O)cc1[N+](=O)[O-] was read as Marburg entry inh 10µM*, FMDV antiviral 28µM*, HCMV inh -114* and Lassa entry inh 21µM*.
For Nc1c(C(=O)c2ccccc2)sc(Nc2ccc(Cl)c(Cl)c2)c1C(=O)Nc1ccccc1 the results were FMDV antiviral -24%, HCMV inh -107* and Lassa entry inh inconclusive.
N/C(=N\OC(=O)c1cccc(Cl)c1)c1cccnc1 was read as Marburg entry inh inconclusive, FMDV antiviral 44%, HCMV inh 98 and Lassa entry inh inconclusive.
Screening C=CCN1C(=O)c2ccc(C(=O)N3CCN(S(=O)(=O)c4ccc(C(C)C)cc4)CC3)cc2C1=O returned Marburg entry inh 3%[46.1 µM], FMDV antiviral -25%, HCMV inh -16 and Lassa entry inh 24%.
Screening CCCc1c(-c2ccccc2F)ncn1CCc1ccccc1OC returned FMDV antiviral 32µM* and HCMV inh -95*.
CC(=O)Nc1cccc(NC(=O)Cc2cccs2)c1 was read as FMDV antiviral 5% and HCMV inh 29.
For Cc1cc(OCC(=O)NCC2(N3CCN(C)CC3)CCCCC2)cc(C)c1Cl the results were Marburg entry inh inconclusive, FMDV antiviral -4%, HCMV inh -82* and Lassa entry inh -24%[46.1 µM].
Cc1ccc(-c2nn(C)c(=O)c3ccccc23)cc1CNC(=O)/C=C/c1ccccc1 was read as Marburg entry inh inconclusive, FMDV antiviral -25%, HCMV inh -14 and Lassa entry inh 21µM*.
For CCOC(=O)c1cc(-c2ccc(N3CCOCC3)cc2)nn1-c1ccccc1C(=O)O the results were Marburg entry inh 10%[46.1 µM], FMDV antiviral 10%, HCMV inh 0 and Lassa entry inh -13%[46.1 µM].
Screening CCN(CC)C(=O)c1nn(Cc2ccccc2)c(=O)c2ccccc12 returned FMDV antiviral -19% and HCMV inh 16.
`O=C(c1cccc(S(=O)(=O)Nc2cccc(C(F)(F)F)c2)c1)N1CCOCC1` gave Marburg entry inh -1%[46.1 µM], FMDV antiviral 9%, HCMV inh -27 and Lassa entry inh 19%.
Cc1cc(C)nc(N/N=C2/CCCC/C2=C\c2ccccc2)n1 was read as Marburg entry inh inconclusive, FMDV antiviral -22% and HCMV inh -113*.
COc1ccc(NC(=O)COc2ccc(/C=N/O)cc2OC)cc1 was read as Marburg entry inh -14%[46.1 µM], FMDV antiviral 54%, HCMV inh -5 and Lassa entry inh 22%.
For Cc1cc(C)cc(C(=O)Nc2cccc(NC(=O)c3ccco3)c2)c1 the results were Marburg entry inh -19%, FMDV antiviral -9%, HCMV inh -73* and Lassa entry inh 0%.
For Cc1ccccc1OCc1nc2ccccc2c(=O)n1/N=C/c1cn[nH]c1-c1ccccc1 the results were Marburg entry inh 16µM*, FMDV antiviral inconclusive, HCMV inh -16 and Lassa entry inh 10µM*.
`O=C(N/N=C/c1cccc2ccccc12)c1n[nH]c2c1CCCC2` gave Marburg entry inh inconclusive, FMDV antiviral 31%, HCMV inh -16 and Lassa entry inh -35%[46.1 µM].
Screening CCc1ccccc1NC(=S)N(CCc1ccncc1)C(C)C returned FMDV antiviral -8% and HCMV inh -93*.
`CC(C)NC(=O)c1cnc(N2CCN(c3ccccn3)CC2)c2ccccc12` gave Marburg entry inh inconclusive, FMDV antiviral inconclusive, HCMV inh -2 and Lassa entry inh inconclusive.
